Source: PubChem BioAssay AID1671189 (National Center for Advancing Translational Sciences (NCATS), 2021)
Among all 1,100 compounds or so, about 70 (6%) were called active. About 22% were inconclusive and are not listed. The call rests on the fitted dose curve; in most records, active means well fitted curve in the direction sought with a large enough effect; inconclusive means small, poorly fitted or top-dose-only effect, or another doubt; inactive means no such curve, though single readings can be large or run the other way. Shown is part of a subset that was picked to be rich in actives.

target: Polyunsaturated fatty acid lipoxygenase ALOX12 (Homo sapiens) (UniProt P18054); assay: Confirmatory qHTS assay for inhibitors of human arachidonate 12S-lipoxygenase (ALOX12): Round 2; conditions: purified human 12-LOX, xylenol orange absorbance; series mostly up to 125 µM; activity change, negative = inhibition: at the top concentration
Text: Assay Provider: Theodore R. Holman Ph.D. University of California, Santa Cruz, California Human lipoxygenase 12hLO is a member of the closely related lipoxygenase family of enzymes which catalyze the site-specific oxidation of arachidonic acid to various hormone precursor molecules and as such is a candidate for drug development in a variety of disease areas, such as cancer and inflammation. Inhibition of 12hLO activity was screened by utilizing arachidonic acid as a substrate. The extent of hydroperoxide product formation was measured by a secondary chromogenic reaction in which xylenol orange (XO, Sigma-Aldrich, cat. number 39,818-7) reacts with the ferric ions produced from the reaction between the hydroperoxide and ferrous ions. The Fe (III)-XO complex is characterized with red-shifted absorbance at 560 nm. A purified preparation of human 12hLO was supplied by Dr. Holman laboratory, University of California, Santa Cruz.
PROTOCOL TABLE SEQUENCE No. (e.g., 1, 2, 3, etc.); […] (e.g., Cells, Incubation, Reagent, etc.); VALUE; DESCRIPTION 1; Enzyme; 3 uL; 150 nM 12hLO enzyme solution dispensed in 1536-well Greiner black, clear bottom plates. 2; Compound; 23 nL; compounds and controls were added. 3; Incubate; 15 min; room temperature. 4; Substrate; 1 uL; 40 uM arachidonic acid (final concentration). 5; Incubate; 30 min; room temperature. 6; Reagent; 4 uL; Fe-XO solution was added to each well. 7; Incubation; 30 min; room temperature 8; Detector; absorbance; Read 1 at 405 nm absorbance using ViewLux (PerkinElmer) CCD imager. 9; Detector; absorbance; Read 2 at 573 nm absorbance using ViewLux (PerkinElmer) CCD imager. NOTES (numbers refer to sequence above) 1; 150 nM 12hLO (final concentration) in buffer solution (25 mM Hepes, 0.01% Triton X-100, pH 7.0) was dispensed in columns 1, 2, 5-48. Column 1 is neutral (100% activity). Buffer only was dispensed in columns 3 and 4 as no enzyme negative controls. The plates were covered with metal lids with gas-exchange holes. 2; Compounds were pin transferred via a Kalypsys Pin Tool (Wako USA) in column 5 - 48. Control compound was transferred in column 2, titration of nordihydroguaiaretic acid (NDGA, Sigma-Aldrich, N5023) with top concentration of 20 mM in DMSO then 1:3 dilution in duplicate. Dilution factor of 23 nL into 4 uL final assay volume. 3; Covered assay plates were incubated for 15 min at room temperature. 4; Substrate was added to start the reaction; 40 uM arachidonic acid (Sigma-Aldrich, St. Louis, MO) was dispensed throughout the plate. 6; Chromogenic detection reagent solution (divalent iron/xylenol orange, Fe-XO) was added to each well: 200 uM xylenol orange, 300 uM ferrous ammonium sulfate prepared freshly in 50 mM sulfuric acid. 8, 9; Two absorbance readouts were obtained at 405 nm and at 573 nm using a ViewLux high-throughput CCD plate imager (PerkinElmer). The 573 to 405 (Read 2 / Read 1) absorbance ratio was used to compute reaction progress.
On the % scale 0 is the no-effect control and ±100 the full control effect; potency means the concentration at half of the fitted maximal effect.

Polyunsaturated fatty acid lipoxygenase ALOX12 (Homo sapiens), sequence (P18054 whole entry, looked up): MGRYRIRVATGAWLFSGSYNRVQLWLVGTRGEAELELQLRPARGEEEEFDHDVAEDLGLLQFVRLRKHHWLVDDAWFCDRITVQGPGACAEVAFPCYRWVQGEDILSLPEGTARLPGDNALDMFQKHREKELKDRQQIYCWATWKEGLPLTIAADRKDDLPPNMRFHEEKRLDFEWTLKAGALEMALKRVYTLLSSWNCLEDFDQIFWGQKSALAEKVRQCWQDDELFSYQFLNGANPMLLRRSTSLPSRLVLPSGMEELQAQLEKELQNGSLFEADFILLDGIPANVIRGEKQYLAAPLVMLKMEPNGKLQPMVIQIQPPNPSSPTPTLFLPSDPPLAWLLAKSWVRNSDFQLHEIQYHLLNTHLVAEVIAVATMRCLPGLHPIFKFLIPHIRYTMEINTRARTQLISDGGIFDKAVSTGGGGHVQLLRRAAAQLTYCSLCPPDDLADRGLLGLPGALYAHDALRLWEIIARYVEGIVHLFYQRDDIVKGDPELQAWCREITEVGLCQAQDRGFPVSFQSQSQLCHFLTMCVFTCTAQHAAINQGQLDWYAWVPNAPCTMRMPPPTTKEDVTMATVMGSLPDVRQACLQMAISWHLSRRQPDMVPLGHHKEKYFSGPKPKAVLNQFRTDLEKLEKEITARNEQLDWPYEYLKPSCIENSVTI

| Compound | Potency | activity change, negative = inhibition |
| --- | --- | --- |
| CC(=O)NC(c1cccs1)c1cc(Cl)c2cccnc2c1O (configuration not stated) | 3.06 µM (active) | – |
| O=C(c1ccc(C(F)(F)F)cc1)N1CCC2(CC1)C(=NC1CCCCC1)NC(=O)N2c1cc(F)cc(F)c1 | – | -16.1% (inactive) |
| O=Cc1cccc(N2CCN(C(=O)c3ccc4c(c3)OCO4)CC2=O)c1 | – | -11% (inactive) |
| Cn1nc(C2CCNC2)c2c(C(=O)NC3CC3)cc(C3CC3)nc21 (configuration not stated) | – | -13.8% (inactive) |
| CC1CCCN(c2ncnc3c2CN(C2CCCNCC2)C(=O)CN3C)C1 (configuration not stated) | – | -9.31% (inactive) |
| O=C1NCc2ccccc2CC12CCN(Cc1ccccc1Cl)C2 (configuration not stated) | – | -22.5% (inactive) |
| CNC(C)c1cccc(OC)c1 (configuration not stated) | – | -2.95% [at 233 µM] (inactive) |
| COc1ccccc1-c1ccc(CN2CCCC(c3nc4ccc(F)cc4c(=O)[nH]3)C2)cc1 (configuration not stated) | – | -29.2% (inactive) |
| O=C1NCc2ccccc2CC12CCN(Cc1ccc(Cl)cc1)C2 (configuration not stated) | 27.5 µM (active) | – |
| CC(=O)NC(C)c1cc(F)c2cccnc2c1O (configuration not stated) | 17.2 µM (active) | – |
| CCOc1ccccc1CN1CCCCC12Cc1ccccc1CNC2=O (configuration not stated) | – | -12.7% (inactive) |
| O=C(c1ccccc1F)N1CCn2c(nnc2C2CCNCC2)C1 | – | -11.9% (inactive) |
| CNCc1ccccc1Cl | – | -9.03% [at 233 µM] (inactive) |
| COc1cccc(N2C(=O)NC(=NC3CCCC3)C23CCCN(CC2CC2)C3)c1 (configuration not stated) | – | -17.4% (inactive) |
| CC(=O)N1Cc2ccccc2CC2(CCN(Cc3ccncc3)C2)C1 (configuration not stated) | – | -13.8% (inactive) |
| COCc1cc(C[C@@H]2CC[C@H](O)[C@@H](CNC(=O)NC(C)C)O2)no1 | – | -10.6% [at 64.5 µM] (inactive) |
| c1ccc(NCCN2CCCC2)cc1 | – | -22.6% [at 233 µM] (inactive) |
| Cn1nc(C2CCCN2)c2c(C(=O)NCc3cccs3)cc(C3CC3)nc21 (configuration not stated) | – | -15.3% (inactive) |
| NC(Cc1ccccc1)C(=O)N1CCC2(CC1)CN(C(=O)c1ccc(Cl)cc1)CCO2 (configuration not stated) | – | -0.789% (inactive) |
| COc1ccc(CN2Cc3[nH]cnc3C[C@H]2C(=O)NCc2ccco2)cc1 | – | -22.1% (inactive) |
| O=C(c1cc(-c2ccco2)nn1-c1cccc(Cl)c1)N1CCCCC1 | 9.68 µM (active) | – |
| CN1CC(=O)N(C2CCCNC2)Cc2c(NCC3CCCCCC3)ncnc21 (configuration not stated) | – | -26.4% (inactive) |
| O=C1Nc2ccccc2CN(C/C=C/c2ccccc2)C12CCNC2 (configuration not stated) | – | -25.1% (inactive) |

| Compound | Potency | activity change, negative = inhibition |
| --- | --- | --- |
| COCCNC(=O)c1cc(C)nc2onc(C3CCCNC3)c12 (configuration not stated) | – | -16.4% (inactive) |
| Fc1ccc(OC2CN(Cc3ccc(C(F)(F)F)cc3)C2)cc1F | – | -5.08% (inactive) |
| Cc1nc(N2CCC(C(=O)NCc3ccc(C(C)C)cc3)CC2)cc(C(F)(F)F)n1 | – | -13.4% [at 64.5 µM] (inactive) |
| CCOc1ccc(CN2CCC3(Cc4ccccc4CNC3=O)C2)cc1 (configuration not stated) | – | -18.2% (inactive) |
| CC(NC(=O)C1CCN(c2cc(C(F)(F)F)ncn2)CC1)c1ccccc1 (configuration not stated) | – | 5.14% [at 64.5 µM] (inactive) |
| CC(=O)N1CCn2cc(C(=O)N3CCOCC3)nc2C1 | – | -9.94% (inactive) |
| CSc1ccc(-c2ccc(C=O)cc2)cc1 | – | -29.7% [at 233 µM] (inactive) |
| CCCCN1C(=O)[C@@H]2C[C@@H](O)CN2C2(CN(Cc3cnc[nH]3)C2)C1=O | – | 16.1% [at 64.5 µM] (inactive) |
| NCc1ccc(-c2cccc(Cl)c2)cc1 | – | -14.7% (inactive) |
| O=c1[nH]c(C2CCCN(Cc3ccc(-c4cc(F)cc(F)c4)cc3)C2)nc2ccc(F)cc12 (configuration not stated) | – | -20.1% (inactive) |
| Cc1ccc(C(=O)N2CCn3c(nnc3C3CCNCC3)C2)cc1 | – | -13.1% (inactive) |
| Cc1noc(C)c1C(=O)N1Cc2ccccc2CC2(CCCN(CC3CCNC3)C2)C1 (configuration not stated) | – | -14.1% (inactive) |
| CN1CC(=O)N(C2CCNC2)Cc2c(NCC3(O)CCCCC3)ncnc21 (configuration not stated) | – | -19.9% (inactive) |
| CC(C)(N)C(=O)N1CCCC(N2CCN(Cc3ccc4c(c3)OCO4)CC2)C1 (configuration not stated) | – | -16% [at 64.5 µM] (inactive) |
| CC(=O)N1CCC(C(=O)N2CCC3(CC2)NC(=O)N(c2cccc(Cl)c2)N3)CC1 | 12.6 µM (active) | – |
| COc1ccc(-c2noc([C@@H]3Cc4nc[nH]c4CN3C(=O)NC3CCCCC3)n2)cc1 | 10 µM (active) | – |
| O=C(O)c1ccc(-c2cnccn2)cc1 | – | -16.6% [at 233 µM] (inactive) |
| O=C(c1ccccc1)N1CCn2c(nn(-c3cccc(Cl)c3)c2=O)C1 | – | -29% (inactive) |
| COc1ccc(Nc2cnc3ccc(-c4cccc(CO)c4)nn23)cc1OC | – | -2.32% [at 64.5 µM] (inactive) |
| O=c1n(-c2cccc(Cl)c2)nc2n1CCN([S+](=O)([O-])c1ccccc1)C2 | – | -36% (inactive) |
| COCCNC(=O)c1cc(C2CC2)nc2onc(C3CCCN3)c12 (configuration not stated) | – | -17.5% (inactive) |
| O=C(NC1CCCCC1)N1Cc2[nH]cnc2C[C@H]1c1nc(-c2cccc([N+](=O)[O-])c2)no1 | 6.31 µM (active) | – |
| CC(=O)NC(c1ccco1)c1cc(Cl)c2cccnc2c1O (configuration not stated) | 4.85 µM (active) | – |

| Compound | Potency | activity change, negative = inhibition |
| --- | --- | --- |
| CCC(=O)NC(c1cccs1)c1cc([N+](=O)[O-])c2cccnc2c1O (configuration not stated) | 6.11 µM (active) | – |
| CCCc1nc(C)cc(N2CCC(NCCc3ccc(Cl)cc3)CC2)n1 | 2.24 µM (active) | – |
| Cc1ccc(-c2ccccc2CN)c(C)c1 | – | -9.84% (inactive) |
| CNc1oc(C2CCCC2)nc1C#N | – | 18.7% [at 64.5 µM] (inactive) |
| CCOC(=O)Cn1c(=O)n(-c2ccccc2OC)c2nc(-c3ccccc3F)nc(C(N)=O)c21 | 11 µM (active) | – |
| NCC(=O)N1Cc2ccccc2CC2(CCCCN2CC2CCOCC2)C1 (configuration not stated) | – | 2.3% (inactive) |
| CN1CCCC2(Cc3ccccc3CN(C(=O)c3ccc(Cl)cc3)C2)C1 (configuration not stated) | – | -17.8% (inactive) |
| O=[S+]([O-])(Nc1ccc(N2CCNCC2)cc1)c1ccc(NCc2ccc(Br)cc2O)cc1 | 21.7 µM (active) | – |
| O=C(c1cc(C2CC2)nc2onc(C3CCCN3)c12)N1CCC(F)CC1 (configuration not stated) | – | -12.7% (inactive) |
| COc1ccc(N2CC3CCC(C2)N3C(=O)c2ccc3c(c2)OCO3)cc1 | – | -19.9% (inactive) |
| OC1(CN2CCN(c3nccs3)CC2)CCCNC1 (configuration not stated) | – | -6.16% [at 64.5 µM] (inactive) |
| Cn1nc(C2CCCN2)c2c(C(=O)NCc3ccc(F)cc3)cc(C3CC3)nc21 (configuration not stated) | – | -19.8% (inactive) |
| O=C(c1cc(C2CC2)nc2onc(C3CCCNC3)c12)N1CCCCC1 (configuration not stated) | – | -15.8% (inactive) |
| c1cc(NCCN2CCCC2)ccn1 | – | -4.41% [at 233 µM] (inactive) |
| O=C1NCc2ccccc2CC12CCN(Cc1c(F)cccc1F)C2 (configuration not stated) | – | -25.4% (inactive) |
| CN1CC(=O)N(C2CCCNCC2)Cc2c(NCC3CC3)ncnc21 (configuration not stated) | – | -7.12% (inactive) |
| CCC(=O)NC(c1ccco1)c1cc(Cl)c2cccnc2c1OC (configuration not stated) | – | 10.7% [at 64.5 µM] (inactive) |
| COc1cccc(CC(=O)N2CC(CO)C3(CCNCC3)C2)c1 (configuration not stated) | – | -11.8% [at 64.5 µM] (inactive) |
| Cc1cc(C)cc(-c2ccc(CN3CCCC(c4nc5ccc(F)cc5c(=O)[nH]4)C3)cc2)c1 (configuration not stated) | – | -20.9% (inactive) |
| O=C(Nc1ccccc1)O[C@@H]1CO[C@H]2[C@@H]1OC[C@@H]2n1nnnc1SCc1ccco1 | – | -10.7% [at 64.5 µM] (inactive) |
| CCOCCNc1ncnc2c1CN(C1CCNCC1)C(=O)CN2C | – | -10.1% (inactive) |
